Out of some 360,000 compounds screened, about 690 (0.19%) were called active. Only a selection was taken, and actives are over-represented in it overall. Values without a mark were called inactive.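 Rule for the calls: active = fluorescence ratio to DMSO below 75%, the collection mean minus 3 SD; inconclusive = too few cells collected in the well; inactive = the rest.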
Target: ATP-binding cassette sub-family B member 6 (Homo sapiens) (UniProt Q9NP58)
Assay: blockers of ABCB6-driven porphyrin uptake – K562-ABCB6 cells, flow cytometry, MLPCN library, primary screen (AID 602162);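 note: signal is porphyrin accumulated inside mitochondria; 100% equals median channel fluorescence of DMSO control wells; lower ratio means ABCB6 inhibition with less porphyrin fluorescence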
Conditions: K562-ABCB6 porphyrin accumulation, 1 h, at 10 µM, stronger effect = lower value

Chain of ATP-binding cassette sub-family B member 6 (Homo sapiens) (Q9NP58 whole entry, looked up): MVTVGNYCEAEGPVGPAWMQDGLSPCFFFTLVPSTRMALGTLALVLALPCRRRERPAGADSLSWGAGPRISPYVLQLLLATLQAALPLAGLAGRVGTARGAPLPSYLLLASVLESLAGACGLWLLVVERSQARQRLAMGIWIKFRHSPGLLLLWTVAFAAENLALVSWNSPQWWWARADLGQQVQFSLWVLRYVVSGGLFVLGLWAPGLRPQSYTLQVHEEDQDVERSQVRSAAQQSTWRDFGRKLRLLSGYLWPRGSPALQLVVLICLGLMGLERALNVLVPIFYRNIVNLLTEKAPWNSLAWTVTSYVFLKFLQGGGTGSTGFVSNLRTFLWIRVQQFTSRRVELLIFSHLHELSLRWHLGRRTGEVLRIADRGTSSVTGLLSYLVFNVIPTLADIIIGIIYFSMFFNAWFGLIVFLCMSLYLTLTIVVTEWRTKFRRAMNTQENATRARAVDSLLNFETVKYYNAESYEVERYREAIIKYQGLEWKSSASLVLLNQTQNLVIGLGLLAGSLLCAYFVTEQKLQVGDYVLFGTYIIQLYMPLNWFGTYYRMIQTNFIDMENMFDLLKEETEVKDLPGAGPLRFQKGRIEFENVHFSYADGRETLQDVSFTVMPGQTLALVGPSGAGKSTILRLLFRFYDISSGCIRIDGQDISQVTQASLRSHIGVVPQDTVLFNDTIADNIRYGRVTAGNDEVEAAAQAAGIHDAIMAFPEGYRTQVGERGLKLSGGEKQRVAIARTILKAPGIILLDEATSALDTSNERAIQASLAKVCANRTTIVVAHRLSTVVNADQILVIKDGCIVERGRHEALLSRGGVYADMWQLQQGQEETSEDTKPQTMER

Compound | fluorescence ratio to DMSO
O=S(=O)(NCCS(=O)(=O)N1CCN(c2ccccc2)CC1)c1ccc(F)cc1 | 95%
COC(=O)c1ccc(CN2C(=O)C(Cc3ccccc3)ON=C2c2ncccc2C)o1 (stereo not drawn) | 94%
COc1cccc(N(CC(=O)NCCSc2ccccn2)S(C)(=O)=O)c1 | 99%
O=C(CSc1nnc(SCc2ccc(Cl)cc2)s1)N/N=C/c1ccccc1Cl | 115%
O=C(Nc1ccccc1C(=O)N1CCCCCC1)c1ccccc1Cl | 99%
COc1ccccc1CNC(=O)CSc1nc(=O)n(Cc2ccncc2)c2c1CCC2 | 100%
COc1ccc(OC)c(C(=O)NC(CC(N)=O)c2ccc(N3CCC(N4CCCCC4)CC3)c([N+](=O)[O-])c2)c1 (stereo not drawn) | 92%
C=CCc1cccc(/C=N/NC(=O)COc2ccc(-n3cnnn3)cc2)c1O | 93%
Cc1cccc(N2CCN(C(=O)c3cnn4c(C(F)F)cc(-c5ccccc5)nc34)CC2)c1C | 97%
CC(Oc1ccccc1)C(=O)NN1Cc2ccccc2C1=N (stereo not drawn) | 99%
Nc1nc(SCc2cccc(Br)c2)n[nH]1 | 98%
O=C(Cc1cccs1)NCc1cccc(C(F)(F)F)c1 | 68% (active)
O=C(Cn1cnc2ccccc2c1=O)NNC(=O)c1ccccc1F | 97%
COc1ccc(-c2c(NC(=O)c3ccco3)oc3ccc(Cl)cc3c2=O)cc1 | 97%
CCOc1ccc(C(=O)COC(=O)c2ccc(-n3cnnn3)cc2)cc1 | 101%
COc1cccc(N(CC(=O)N2CCc3ccccc3C2)S(C)(=O)=O)c1 | 73% (active)
Cc1ccc(CCNC(=O)c2ccc3nc4ccccc4c(=O)n3c2)cc1 | 100%
O=C(Cc1ccc([N+](=O)[O-])cc1)NCCS(=O)(=O)N1CCN(c2ccccc2)CC1 | 107%
Cc1cccc(NC(=O)c2nc(S(=O)(=O)Cc3ccccc3)ncc2Cl)c1 | 59% (active)
COc1cccc(NC(=O)CS(=O)(=O)c2cn(CC(=O)N3CCOCC3)c3ccccc23)c1 | 97%
O=C(CC(c1ccccc1)c1cc(Cl)ccc1O)NCCN1CCOCC1 (stereo not drawn) | 91%
O=C(NCc1ccco1)C(c1ccncc1)N(C(=O)Cn1nnc2ccccc21)c1ccccc1 (stereo not drawn) | 94%
CCOc1cc2[nH]c(=S)n(Cc3ccc(C(=O)NCCOC)cc3)c(=O)c2cc1OCC | 98%
CS(=O)(=O)N(CC(=O)N1CCN(c2ccc(F)cc2)CC1)C1CCCCC1 | 94%

Compound | fluorescence ratio to DMSO
CCCCc1nc2ccc(F)cc2cc1C | 95%
COc1ccccc1C(=O)C(O)c1ccccc1OC (stereo not drawn) | 73% (active)
O=C1CCCC2=C1C(c1cccs1)n1nc(SCc3ccccc3)nc1N2 (stereo not drawn) | 55% (active)
CCCOP(=O)(c1ccc(N(C)C)cc1)C(O)c1cc(OC)c(OC)c(OC)c1 (stereo not drawn) | 94%
COc1ccccc1S(=O)(=O)NCc1ccc(C(=O)N(C)Cc2ccc(F)cc2)cc1 | 92%
CC(=O)N1CCc2cc(S(=O)(=O)NC3CCCCC3)ccc21 | 97%
COc1ccc(C(=O)OCC(=O)c2ccc(Cl)s2)c(OC)c1OC | 101%
Cc1ccc(CN(C(=O)c2sc3ccccc3c2Cl)C2CCS(=O)(=O)C2)cc1 (stereo not drawn) | 95%
CCCOC(=O)C1=C(C)NC2=C(C(=O)C(C(=O)OC)C(C)C2)C1c1ccc(N(C)C)cc1 (stereo not drawn) | 72% (active)
CCC(=O)Nc1cccc(NC(=O)CSc2nnc(-c3ccc(NS(C)(=O)=O)cc3)n2C)c1 | 103%
CCCOc1ccc(C(=O)C(CCC(CNCC)C(=O)c2ccc(OCCC)cc2)CNCC)cc1 (stereo not drawn) | 94%
CCCNS(=O)(=O)c1ccc2c(c1)CCCN2C(C)=O | 75%
Cc1cccc(C(=O)Nc2ccc(Oc3cnccn3)cc2)c1 | 98%
Cc1cc(C(=O)CSc2nc(N)cc(=O)[nH]2)c(C)n1CCc1ccc(Cl)cc1 | 95%
CS(=O)(=O)N(CC(=O)N1CCc2ccccc2C1)c1ccc(Br)cc1 | 95%
O=S(=O)(c1ccc(F)cc1)n1ccc(-c2cnc(-c3ccccc3)s2)n1 | 91%
CC1CCCC(NC(=O)c2cc(-c3ccncc3)nc3ccccc23)C1C (stereo not drawn) | 96%
Cc1cc(C)c(C(=O)CSc2nc(C)cc(=O)[nH]2)c(C)c1 | 101%
Cc1cccc(OCCNC(=O)CSc2ccc(C(F)(F)F)cc2[N+](=O)[O-])c1 | 98%
COc1ccc(NC(=O)/C(Cl)=C(/Cl)S(=O)Cc2ccc(C)cc2)cn1 (stereo not drawn) | 19% (active)
COCCNc1cc(-c2ccccc2)nc2cc(-c3cccc(F)c3)nn12 | 97%
COc1ccccc1NC(=O)c1ccc(N2CC3CC(C2)c2cccc(=O)n2C3)c(NC(=O)c2cccnc2)c1 (stereo not drawn) | 100%
COC(=O)c1cc(NC(=O)CN2CCC(C(N)=O)(N3CCCCC3)CC2)cc(C(=O)OC)c1 | 104%
O=C(CSc1nncs1)NC1CCCc2ccccc21 (stereo not drawn) | 104%

From PubChem BioAssay AID602162 (NMMLSC, 2011)
